# Hits are enriched below; roughly 1.3% of the tested compounds scored in any of these assays.
# ERG Ets-DNA blk: qHTS for Small Molecule Inhibitors of the ERG Ets/DNA interaction. fluorescence polarization, His-ERG Ets domain / labelled DNA. Potency, µM (highest dose often 76.9 µM), without a hit: at the top dose FP activity, negative = inhibition, actives largely listed as inhibitors. 0.028% of 370,000 active; active = well fitted inhibition curve with a large enough effect in the polarisation, with a control signal flat; inconclusive = small, poorly fitted or top-dose-only effect, or effect the other way, or a change in a side signal; inactive = no such curve, though single readings can be large or run the other way; the % refers to the polarisation;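 also: polarization taken with two DNA probes labelled with fluorescein and Texas red; potency is read from the fitted curve at half-maximal effect; % of control where 0% means no effect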
#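 His-tagged ERG Ets domain (1 uM in the protein solution; 300mM KCl, 50mM Tris-HCl, 1mM EDTA, 1mM DTT, pH 7.5) received compound, then a probe mix of 5 nM fluorescein-DNA and 100nM Texas-615-DNA. Fluorescence polarization was read for both dyes.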
# PINK1 expr mod: A Quantitative High throughput Screen to Identify Chemical Modulators of PINK1 Expression | 0.2% of 410,000 active | Potency, µM (top dose mostly 76.6 µM), for inactives: at the highest dose activation (PINK1 increase), usual class: activators | AID 624263, 2012 | PINK1 immunofluorescence, high-content cytometry, 24 h; active = well fitted activation curve with a large enough effect; inconclusive = small, poorly fitted or top-dose-only effect; cell line not stated here; also: potency is read from the fitted curve at half-maximal effect; % of control where 0% means no effect; nearly all actives have a fitted effect of over 65% in size
#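 PINK1 protein, normally rapidly degraded, was detected by immunofluorescence after 24 hour compound treatment of a stable cell line. Titration data (5 concentrations) came from laser-scanning cytometry, with CCCP-treated wells as controls.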
# PTHR1 ag: qHTS for PTHR1 Agonists: Primary Screen | HEK293 GP2 PTHR1 cells, GloSensor cAMP luminescence, 1 h | Potency, µM (titrated, usually from 115 µM), for the others: at the top dose activation, most hits filed as activators | 0.075% of 410,000 active | AID 743266, 2014; also: potency is read from the fitted curve at half-maximal effect; nearly all actives have a fitted effect of over 55% in size
#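 HEK-293-derived GP2 cells expressing PTHR1 and a GloSensor cAMP reporter, 3,000/well, plated overnight, given luciferin plus IBMX (each 0.5 mM as added) for 1 h at 37 °C, then compound for 1 h at 37 °C. Luminescence was read after 15 min at room temperature.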
# miR-21 act: qHTS Assay for Modulators of miRNAs and/orActivators of miR-21. HeLa miR-21 FLuc reporter, luciferase, 48 h. Potency, µM (series often up to 38.3 µM), inactives show at the highest dose activity change, positive = activation, hits mostly activators. 340,000 tested, under 10 active;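 also: % of control where 0% means no effect; miR-21 action dims this reporter so a rising signal means less miR-21 action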
#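 HeLa miR-21-FLuc reporter line, endogenous miR-21; 2000 cells/well in DMEM/10% FBS; compound titration up to ~40uM final, 48 h, 37 degree Celsius; luciferase detection reagent, 15 min lysis, CCD luminescence.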
# 12-LOX inh: Primary qHTS assay for inhibitors of human arachidonate 12S-lipoxygenase (ALOX12): Round 2 | Polyunsaturated fatty acid lipoxygenase ALOX12 (Homo sapiens), P18054 | purified 12hLO, xylenol orange hydroperoxide absorbance | Potency, µM (titrated, usually from 108 µM), inactives show at the highest dose activity change, negative = inhibition, usual class: inhibitors | 1.1% of 580,000 active | AID 1671190, 2021; also: potency is read from the fitted curve at half-maximal effect; % is scaled to controls: 0 for no effect and ±100 for the full control effect
# Target sequence (P18054 whole entry, looked up): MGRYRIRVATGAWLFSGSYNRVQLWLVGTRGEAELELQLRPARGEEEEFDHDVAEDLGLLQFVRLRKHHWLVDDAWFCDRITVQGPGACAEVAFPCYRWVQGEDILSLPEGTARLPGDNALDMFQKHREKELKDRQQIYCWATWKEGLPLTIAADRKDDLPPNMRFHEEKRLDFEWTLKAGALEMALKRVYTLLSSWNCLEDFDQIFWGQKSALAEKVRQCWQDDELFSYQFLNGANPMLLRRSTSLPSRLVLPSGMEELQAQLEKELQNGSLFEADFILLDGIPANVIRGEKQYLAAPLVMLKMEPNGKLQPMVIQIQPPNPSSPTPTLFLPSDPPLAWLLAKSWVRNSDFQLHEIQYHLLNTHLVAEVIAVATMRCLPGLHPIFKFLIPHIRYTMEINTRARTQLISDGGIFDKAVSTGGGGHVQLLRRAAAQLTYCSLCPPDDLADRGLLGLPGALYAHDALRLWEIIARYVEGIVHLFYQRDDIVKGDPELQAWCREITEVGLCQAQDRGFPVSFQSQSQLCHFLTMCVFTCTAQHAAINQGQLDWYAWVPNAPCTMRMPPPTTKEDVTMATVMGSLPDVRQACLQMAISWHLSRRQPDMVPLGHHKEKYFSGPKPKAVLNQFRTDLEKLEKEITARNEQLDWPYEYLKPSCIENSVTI
#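 Hydroperoxide product was detected by ferrous iron/xylenol orange as the 573 to 405 nm absorbance ratio. Arachidonic acid at 40 uM (final) was turned over for 30 min at room temperature by 150 nM human 12hLO, pH 7.0 Hepes buffer, after 15 min compound preincubation.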
# Giardia killer: Small Molecules that selectively kill Giardia lamblia: qHTS. Giardia lamblia trophozoite viability. activity change, % at 7.66 µM, hits read low. 0.15% of 340,000 active. AID 540267, 2011; in the data active = activity change below about -80%; inconclusive = between about -30% and that limit;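 also: parasites exposed to compound for two days anaerobically before the ATP read; % is scaled to controls: 0 for no effect and ±100 for the full control effect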
#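 Anaerobic 48 hrs incubation at 37 deg C of 100 trophozoites/well with test compounds; ATPLite 1-Step luminescence, 15-30 min RT, reports cellular ATP as viability.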
# The depositor's hits bear a star; i = inactive; ? = inconclusive; . = not tested or not shown; [ ] = remark or other dose. Unless noted, calls follow the shape of the dose curve; as a rule, active = well fitted curve in the direction sought with a large enough effect; inconclusive = small, poorly fitted or top-dose-only effect, or another doubt; inactive = no such curve, though single readings can be large; an effect the other way counts as inactive or inconclusive.
SMILES,ERG Ets-DNA blk,PINK1 expr mod,PTHR1 ag,miR-21 act,12-LOX inh,Giardia killer
CCOP(=O)(OCC)C(NC(=O)Nc1c(C)cc(C)cc1C)c1ccccc1 (stereo not given),-11%,1%,-1%,1%,6%,-8
CCOc1cc(C2/C(=C(/O)c3ccc(OC(C)C)cc3)C(=O)C(=O)N2CCCOC)ccc1O (stereo not given),-1%,-1%,22%[57.5 µM],-50%,20µM*,5
FC(F)(F)c1ccccc1-c1cncnc1NCc1ccccc1,.,0%,.,.,?,.
CCNC(=O)Nc1ccc2c(c1)c(=O)n(C)n2Cc1ccc(Cl)cc1,.,1%,i,.,14µM*,.
OC(c1cc(-c2cccc(Cl)c2)nc2ccccc12)C1CCCCN1 (stereo not given),14%,-2%,-6%,.,35µM*,2
COC(=O)C1=C(C)N(Cc2ccc(F)cc2)C(=S)NC1c1ccc(Cl)cc1 (stereo not given),.,.,.,.,40µM*,.
CC(C)c1ccc(/C=C/C(=O)NC(=S)Nc2ccc(CN3CCOCC3)cc2)cc1,-5%,0%,-31%,15%,40µM*,-5
Cc1ncc([N+](=O)[O-])n1CCOC(=O)C12CC3CC(CC(C3)C1)C2,6%,2%,-64%,0%,-1%,?
COc1ccc(CCNC(=O)Nc2ccc3c(c2)c(=O)n(C)n3Cc2ccc(Cl)cc2)cc1OC,.,1%,-41%,.,?,.
COC[C@@H]1CN(S(=O)(=O)c2cccc(C)c2)C[C@H]1c1nc(C)no1,.,.,.,.,45µM*,.
CC(C)(C)c1csc(NC(=O)Cn2cnc3ccccc3c2=O)n1,-2%,4%,-18%,-8%,-50%,-2
Cn1c(SCc2ccccc2)nccc1=O,7%,2%,-17%,.,0%,16
O=C1NN(c2ccccc2)C(=O)/C1=C\c1ccccc1OCC(=O)N1CCOCC1,-18%,0%[38.3 µM],-19%,-5%,?,-16
O=c1c2c([N+](=O)[O-])cc([N+](=O)[O-])cc2sn1Cc1ccccc1,-4%,-1%,i,?,0.79µM*,21
CN(C(=O)CC1C(=O)NCCN1Cc1cccc(F)c1F)C1CCOCC1 (stereo not given),3%,-2%,i,-3%,7.1µM*,3
COc1cccc(CN2CCc3c(cc(C(=O)N4CCOCC4)n3C)C2)c1,.,.,.,.,30%,.
O=C(OCCOc1cccc(Cl)c1)c1cc(S(=O)(=O)N2CCCCC2)ccc1N1CCOCC1,1%,1%,-16%,.,?,-3
CNC(=O)c1sccc1Oc1ccc(F)cc1[N+](=O)[O-],3%,1%,i,11%,-11%,-9
CC(C)Cn1cnc2c(c1=O)c1nc3ccccc3nc1n2Cc1ccc2c(c1)OCO2,.,.,.,0%,.,.
Cc1cc(/C=N/NC(N)=S)c(C)n1-c1cccc(Cl)c1,2%,2%,-12%,3%,40µM*,0
CN(C)c1ccc(/C=C/c2cc[n+](C)cc2)cc1,.,4%,-46%,?,1µM*,-3
CCCCc1ccc(NC(=S)Nc2ccc(Cl)c(S(=O)(=O)N(C)C)c2)cc1,10%,?,-91%,13%,45µM*,15
O[C@H]1C[C@H](c2ccccc2)N(Cc2cccs2)C[C@@H]1n1cc(-c2ccc(F)cc2)nn1,.,-3%,-20%,.,35µM*,.
CC(C)(C)c1ccc(Oc2nc3ccccn3c(=O)c2/C=C(\C#N)c2nc3ccccc3[nH]2)cc1,-4%,28µM*,-29%,2%,-13%,.
CCCCCCC1(C)NC(=S)N(c2ccccc2)N1 (stereo not given),6%,10%,-7%,-20%,?,3
SMILES,ERG Ets-DNA blk,PINK1 expr mod,PTHR1 ag,miR-21 act,12-LOX inh,Giardia killer
Cc1cc(NS(=O)(=O)c2ccc(NC(=S)NC(=O)c3ccc(Br)cc3)cc2)no1,9%,-1%,i,-18%,10µM*,-1
Cc1ccc(C)n1NC(=O)c1ccccc1Cl,-4%,3%,-9%,-6%,45µM*,3
COc1cc([C@@H]2[C@H]3CNCC=C3C(C#N)=C(N)C2(C#N)C#N)ccc1OC(C)C,3%,5%,15%[57.5 µM],-6%,43%,6
Clc1ccc(C2=C3CCCCn4c(-c5ccccc5)c[n+](c43)C2)cc1,0%,16µM*,i,17%,-2%,3
CCOc1ccc(/C=C2\SC(=S)NC2=O)cc1OC,7%,-2%,-12%,-43%,-9%,3
CCN(CC)CCNCc1ccc(Br)cc1OCC(=O)NCc1ccccc1,7%,1%,i,-2%,-13%,0
COc1ccc(/C=C2\SC(=O)NC2=S)cc1OC,47%,-3%,-35%,-28%,40µM*,-7
CN1/C(=C\C(=O)CN2CCN(C(c3ccccc3)c3ccccc3)CC2)C(C)(C)c2ccccc21,.,.,.,.,10µM*,.
O=c1c2c([N+](=O)[O-])cc([N+](=O)[O-])cc2sn1-c1ccc(Br)cc1,27%,1%,16%,-5%,.,-26
Nc1cc(Cl)ccc1C(=O)OCC(=O)NC1CCS(=O)(=O)C1 (stereo not given),1%,1%,-2%[57.5 µM],-3%,2%,13
CCc1cccc(OCCCCNCCCOC)c1,-13%,-2%,i,-4%,-23%,-23
COc1ccc2c(C)cc(=S)[nH]c2c1,0%,0%,i,-3%,?,-10

# Source: PubChem
